Reference: ChEMBL document CHEMBL1961873, “Compounds: GSK PKIS; Assays: Nanosyn kinase panel” (2012)

Legend:
[1] = target: CDK3/Cyclin E (Homo sapiens) (UniProt P24864+Q00526); details: at 1 µM;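 further: each figure is a mean percent inhibition of the CDK3/cyclin E complex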
[2] = target: Cyclin-dependent kinase 4 (Homo sapiens) (UniProt P11802); details: at 0.1 µM
[3] = target: Cyclin-dependent kinase 4 (Homo sapiens) (UniProt P11802); details: at 1 µM
[4] = target: Cyclin-dependent kinase 5 (Homo sapiens) (UniProt Q00535); details: at 0.1 µM
Sequence of Cyclin-dependent kinase 5 (Homo sapiens) (Q00535 whole entry, looked up): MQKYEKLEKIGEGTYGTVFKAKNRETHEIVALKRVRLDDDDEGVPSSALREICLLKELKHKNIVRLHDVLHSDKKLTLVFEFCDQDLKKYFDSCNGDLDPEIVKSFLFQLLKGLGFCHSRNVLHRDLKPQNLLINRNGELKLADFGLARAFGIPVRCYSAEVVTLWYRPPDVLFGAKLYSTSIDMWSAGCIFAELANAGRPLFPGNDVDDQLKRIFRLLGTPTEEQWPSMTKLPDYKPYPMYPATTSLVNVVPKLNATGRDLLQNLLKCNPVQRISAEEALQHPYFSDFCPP

[5] = target: Cyclin-dependent kinase 5 (Homo sapiens) (UniProt Q00535); details: at 1 µM
[6] = target: Cyclin-dependent kinase 6 (Homo sapiens) (UniProt Q00534); details: at 1 µM
Sequence of Cyclin-dependent kinase 6 (Homo sapiens) (Q00534 whole entry): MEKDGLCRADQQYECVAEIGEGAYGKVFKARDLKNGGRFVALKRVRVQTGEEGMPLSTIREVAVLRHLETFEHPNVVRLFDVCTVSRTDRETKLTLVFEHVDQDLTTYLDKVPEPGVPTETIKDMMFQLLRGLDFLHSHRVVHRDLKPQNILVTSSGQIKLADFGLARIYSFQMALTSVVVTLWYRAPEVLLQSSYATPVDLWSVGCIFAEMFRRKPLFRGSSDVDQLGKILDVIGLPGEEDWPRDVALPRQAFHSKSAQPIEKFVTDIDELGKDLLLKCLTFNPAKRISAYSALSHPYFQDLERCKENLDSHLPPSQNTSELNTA

[7] = target: Dual specificity protein kinase CLK2 (Homo sapiens) (UniProt P49760); details: at 0.1 µM
Sequence of Dual specificity protein kinase CLK2 (Homo sapiens) (P49760 whole entry, looked up): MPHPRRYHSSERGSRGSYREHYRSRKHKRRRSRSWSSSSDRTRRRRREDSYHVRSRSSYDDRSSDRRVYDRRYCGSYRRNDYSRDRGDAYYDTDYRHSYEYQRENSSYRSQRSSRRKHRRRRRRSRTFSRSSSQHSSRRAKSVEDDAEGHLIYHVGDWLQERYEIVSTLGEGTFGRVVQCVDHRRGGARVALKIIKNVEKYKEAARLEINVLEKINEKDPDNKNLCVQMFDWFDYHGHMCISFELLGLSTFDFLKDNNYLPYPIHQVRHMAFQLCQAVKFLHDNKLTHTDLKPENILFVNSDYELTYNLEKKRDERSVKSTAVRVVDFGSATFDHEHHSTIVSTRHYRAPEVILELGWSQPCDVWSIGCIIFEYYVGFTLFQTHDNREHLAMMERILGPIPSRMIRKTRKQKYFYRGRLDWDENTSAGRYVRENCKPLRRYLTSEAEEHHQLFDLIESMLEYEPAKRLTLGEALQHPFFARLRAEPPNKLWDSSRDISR

[8] = target: Dual specificity protein kinase CLK2 (Homo sapiens) (UniProt P49760); details: at 1 µM
[9] = target: Dual specificity protein kinase CLK3 (Homo sapiens) (UniProt P49761); details: at 0.1 µM
Sequence of Dual specificity protein kinase CLK3 (Homo sapiens) (P49761 whole entry, looked up): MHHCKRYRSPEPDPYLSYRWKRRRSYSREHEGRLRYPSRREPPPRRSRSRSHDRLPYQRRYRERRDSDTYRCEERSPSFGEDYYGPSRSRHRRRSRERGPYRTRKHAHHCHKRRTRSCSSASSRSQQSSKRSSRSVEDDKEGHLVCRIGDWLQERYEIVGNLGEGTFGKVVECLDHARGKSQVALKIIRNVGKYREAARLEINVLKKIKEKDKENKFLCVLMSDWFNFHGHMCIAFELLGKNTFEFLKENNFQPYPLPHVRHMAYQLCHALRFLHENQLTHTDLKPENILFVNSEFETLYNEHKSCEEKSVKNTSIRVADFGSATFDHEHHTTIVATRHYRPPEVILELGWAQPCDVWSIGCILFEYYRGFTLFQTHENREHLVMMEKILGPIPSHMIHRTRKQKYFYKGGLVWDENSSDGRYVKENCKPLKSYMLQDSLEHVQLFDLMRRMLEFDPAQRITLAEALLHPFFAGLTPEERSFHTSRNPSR

[10] = target: Cyclin-dependent kinase 6 (Homo sapiens) (UniProt Q00534); details: at 0.1 µM

Sequence of Cyclin-dependent kinase 4 (Homo sapiens) (P11802 whole entry): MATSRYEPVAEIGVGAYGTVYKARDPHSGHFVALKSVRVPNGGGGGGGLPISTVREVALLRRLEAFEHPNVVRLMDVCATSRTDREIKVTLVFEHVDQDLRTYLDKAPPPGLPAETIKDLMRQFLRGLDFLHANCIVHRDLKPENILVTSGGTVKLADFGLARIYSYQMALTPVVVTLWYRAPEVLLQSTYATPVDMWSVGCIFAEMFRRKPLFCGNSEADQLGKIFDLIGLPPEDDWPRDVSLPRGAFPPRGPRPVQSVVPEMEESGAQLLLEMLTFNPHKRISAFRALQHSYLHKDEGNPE
Sequence of CDK3/Cyclin E (Homo sapiens) (P24864 whole entry, looked up): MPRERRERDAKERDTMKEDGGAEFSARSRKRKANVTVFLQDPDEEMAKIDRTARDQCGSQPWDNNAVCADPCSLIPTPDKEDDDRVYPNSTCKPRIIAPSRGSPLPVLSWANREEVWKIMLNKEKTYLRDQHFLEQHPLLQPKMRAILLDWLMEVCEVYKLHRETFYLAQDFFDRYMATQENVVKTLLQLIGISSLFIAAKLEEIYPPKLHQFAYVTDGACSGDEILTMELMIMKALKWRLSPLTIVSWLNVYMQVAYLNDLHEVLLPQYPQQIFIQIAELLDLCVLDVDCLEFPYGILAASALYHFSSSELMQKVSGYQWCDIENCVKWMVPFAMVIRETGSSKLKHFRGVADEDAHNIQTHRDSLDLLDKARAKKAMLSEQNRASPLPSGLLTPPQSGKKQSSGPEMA
Sequence of CDK3/Cyclin E (Homo sapiens) (Q00526 whole entry, looked up): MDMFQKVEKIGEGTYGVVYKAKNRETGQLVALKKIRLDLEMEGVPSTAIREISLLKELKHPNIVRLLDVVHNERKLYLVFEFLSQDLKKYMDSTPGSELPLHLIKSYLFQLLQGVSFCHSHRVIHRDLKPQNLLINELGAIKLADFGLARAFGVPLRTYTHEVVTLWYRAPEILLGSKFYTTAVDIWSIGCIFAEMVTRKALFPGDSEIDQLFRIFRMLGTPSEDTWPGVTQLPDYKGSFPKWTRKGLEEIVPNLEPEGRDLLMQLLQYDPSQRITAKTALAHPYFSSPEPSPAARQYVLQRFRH

CS(=O)(=O)CCNCc1ccc(-c2ccc3ncnc(Nc4ccc(OCc5cccc(F)c5)c(C(F)(F)F)c4)c3c2)o1
inhibition [1]: -2.95%
inhibition [2]: 2.52%
inhibition [3]: 2.44%
inhibition [4]: 0.38%
inhibition [5]: 0.07%
inhibition [6]: -2.6%
inhibition [7]: 0.58%
inhibition [8]: 0.13%
inhibition [9]: 1.49%

COc1cc2ncn(-c3cc(OCc4ccccc4C(F)(F)F)c(C(N)=O)s3)c2cc1OC
inhibition [1]: -0.14%
inhibition [2]: -1.16%
inhibition [3]: 1.16%
inhibition [4]: -3.58%
inhibition [5]: -1.09%
inhibition [10]: -3.21%
inhibition [6]: -1.7%
inhibition [7]: 1.94%
inhibition [8]: 6.82%
inhibition [9]: -2.62%

Nc1ncnc2occ(-c3ccc(NC(=O)Nc4cccc(C(F)(F)F)c4)cc3)c12
inhibition [1]: 16.6%
inhibition [2]: 3.45%
inhibition [3]: 6.6%
inhibition [4]: 0.37%
inhibition [5]: 4.7%
inhibition [10]: 1.3%
inhibition [6]: 2.21%
inhibition [7]: 0.14%
inhibition [8]: 2.59%
inhibition [9]: 1.01%

Cc1nn(C)c2cc(N(C)c3ccnc(Nc4cccc(S(N)(=O)=O)c4)n3)ccc12
inhibition [1]: -0.68%
inhibition [2]: 1.72%
inhibition [3]: 4.46%
inhibition [4]: 0.41%
inhibition [5]: 2.78%
inhibition [6]: -0.34%
inhibition [7]: 0.73%
inhibition [8]: 0.86%
inhibition [9]: 1.2%

CC1=C(C(=O)Nc2ccc3[nH]ncc3c2)C(c2ccc(Cl)c(Cl)c2)CC(=O)N1 (stereo not given)
inhibition [1]: 0.2%
inhibition [2]: 0.92%
inhibition [3]: -0.63%
inhibition [4]: -0.73%
inhibition [5]: -0.62%
inhibition [10]: 2.47%
inhibition [6]: 0.05%
inhibition [7]: 0.09%
inhibition [8]: 4.18%
inhibition [9]: 0.34%

Fc1cccc(COc2ccc(Nc3ncnc4cc(-c5ccc[nH]5)sc34)cc2Cl)c1
inhibition [1]: -1.23%
inhibition [2]: -1.38%
inhibition [3]: 1.79%
inhibition [4]: -2.8%
inhibition [5]: -0.09%
inhibition [10]: -9.87%
inhibition [6]: -4.56%
inhibition [7]: 0.06%
inhibition [8]: -0.33%
inhibition [9]: -2.46%

COc1cccc(-n2ncc3c(N/N=C/c4cccc(F)c4)ncnc32)c1
inhibition [1]: 5.59%
inhibition [2]: 0.03%
inhibition [3]: 22.1%
inhibition [4]: 3.4%
inhibition [5]: 34.2%
inhibition [10]: -5.64%
inhibition [6]: 17.1%
inhibition [7]: 2.25%
inhibition [8]: 1.15%
inhibition [9]: -2.19%

COc1cc2c(cc1Nc1nc(N3CCc4ccccc43)c3cc[nH]c3n1)N(C(=O)CN(C)C)CC2
inhibition [1]: 1.66%
inhibition [2]: 2.1%
inhibition [3]: 3.3%
inhibition [4]: 0.44%
inhibition [5]: 0.4%
inhibition [10]: 0.95%
inhibition [6]: 1.09%
inhibition [7]: 7.85%
inhibition [8]: 44.4%
inhibition [9]: 0.14%

Cc1cccc(-c2n[nH]cc2-c2ccc3ncccc3n2)n1
inhibition [1]: -2.25%
inhibition [2]: -0.55%
inhibition [3]: 2.39%
inhibition [4]: -0.23%
inhibition [5]: 0.38%
inhibition [10]: -3.86%
inhibition [6]: 0.55%
inhibition [7]: -0.31%
inhibition [8]: 3.44%
inhibition [9]: 0.37%

N#Cc1c(NC(=O)c2cccc3ccccc23)sc2c1CCCC2
inhibition [1]: -0.77%
inhibition [2]: 3.82%
inhibition [3]: 6.92%
inhibition [4]: 1.3%
inhibition [5]: 5.67%
inhibition [6]: 4.55%
inhibition [7]: 1.29%
inhibition [8]: 0.3%
inhibition [9]: 0.63%

CS(=O)(=O)CCNCc1ccc(-c2ccc3ncnc(Nc4ccc(OCc5ccccc5)c(Cl)c4)c3c2)o1
inhibition [1]: -1.2%
inhibition [2]: -0.14%
inhibition [3]: 4.1%
inhibition [4]: 2.15%
inhibition [5]: 3.8%
inhibition [10]: -5.27%
inhibition [6]: -2.22%
inhibition [7]: 2.2%
inhibition [8]: 1.75%
inhibition [9]: 0.36%

Nc1nc(-c2ccccn2)c(-c2ccc3ncccc3n2)s1
inhibition [1]: 0.5%
inhibition [2]: 3.41%
inhibition [3]: 4.48%
inhibition [4]: 1.28%
inhibition [5]: 2.86%
inhibition [10]: 6.73%
inhibition [6]: 7.75%
inhibition [7]: -0.01%
inhibition [8]: 0.69%
inhibition [9]: 2.95%

CCc1cccc(NC(=O)Nc2ccc(Oc3ccc4nc(NC(=O)OC)[nH]c4c3)cc2)c1
inhibition [1]: -1.16%
inhibition [2]: 0.97%
inhibition [3]: 1.5%
inhibition [4]: -0.16%
inhibition [5]: -0.09%
inhibition [10]: 7.42%
inhibition [6]: 1.51%
inhibition [7]: 0.09%
inhibition [8]: 1.38%
inhibition [9]: 0.3%

O=C1NC(=O)C(N2CCc3ccccc32)=C1c1ccc(Cl)cc1
inhibition [1]: 0.23%
inhibition [2]: 3.68%
inhibition [3]: 5.74%
inhibition [4]: 2.06%
inhibition [5]: 2.74%
inhibition [10]: -3.76%
inhibition [6]: 5.39%
inhibition [7]: -0.03%
inhibition [8]: 0.46%
inhibition [9]: 2.68%

NC(=O)c1ccc(-c2nc(-c3ccccn3)c(-c3ccc4c(c3)OCO4)[nH]2)cc1
inhibition [1]: -1.06%
inhibition [2]: 1.33%
inhibition [3]: 1.94%
inhibition [4]: 0.55%
inhibition [5]: 0.87%
inhibition [10]: 1%
inhibition [6]: -1.82%
inhibition [7]: 1.23%
inhibition [8]: 1.07%
inhibition [9]: -1.49%

CCn1c(-c2nonc2N)nc2ccncc21
inhibition [1]: -0.78%
inhibition [2]: 1.15%
inhibition [3]: 3.35%
inhibition [4]: 0.45%
inhibition [5]: 1.71%
inhibition [6]: -1.56%
inhibition [7]: 3.93%
inhibition [8]: 3.92%
inhibition [9]: -0.93%

Fc1cccc(COc2ccc(Nc3ncnc4sc(-c5cccs5)cc34)cc2Cl)c1
inhibition [1]: 0.05%
inhibition [2]: 0.35%
inhibition [3]: 2.13%
inhibition [4]: 0.55%
inhibition [5]: 1.81%
inhibition [10]: -0.81%
inhibition [6]: 0.5%
inhibition [7]: 1.58%
inhibition [8]: 1.69%
inhibition [9]: 0.66%

CC(=O)Nc1cccc(C#Cc2cncnc2Nc2ccc(OCc3cccc(F)c3)c(Cl)c2)n1
inhibition [1]: -0.89%
inhibition [2]: -1.95%
inhibition [3]: -1.42%
inhibition [4]: 0.24%
inhibition [5]: 1.19%
inhibition [10]: -1.85%
inhibition [7]: 0.62%
inhibition [8]: 0.84%
inhibition [9]: -0.78%

CCCN1CCC=C(c2ccc(Nc3nc(Nc4ccccc4C(N)=O)c4cc[nH]c4n3)c(C)c2)C1
inhibition [1]: 4.3%
inhibition [2]: 4.35%
inhibition [3]: 10.9%
inhibition [4]: 1.88%
inhibition [5]: 9.85%
inhibition [10]: 0.69%
inhibition [6]: 5.64%
inhibition [7]: 38.2%
inhibition [8]: 88.9%
inhibition [9]: -0.17%

COC(=O)Nc1nc2cc(Oc3ccc(NC(=O)Nc4cccc(C(=O)O)c4)cc3)ccc2[nH]1
inhibition [1]: -0.13%
inhibition [2]: -1.05%
inhibition [3]: 2.01%
inhibition [4]: -1.87%
inhibition [5]: -0.58%
inhibition [10]: 4.45%
inhibition [6]: 2.67%
inhibition [7]: 2.17%
inhibition [8]: 0.77%
inhibition [9]: -3.22%

Cn1cc(C=C2C(=O)Nc3cccnc32)c2ccccc21
inhibition [1]: 3.36%
inhibition [2]: 4.89%
inhibition [3]: 11%
inhibition [4]: 5.57%
inhibition [5]: 7.28%
inhibition [10]: 1.04%
inhibition [6]: 8.56%
inhibition [7]: 3.28%
inhibition [8]: 13.7%
inhibition [9]: 0.62%

COc1ccc2cc(-c3c(-c4ccncc4)nc(-c4ccc([S+](C)[O-])cc4)n3C)ccc2c1 (stereo not given)
inhibition [1]: -0.42%
inhibition [2]: 2.74%
inhibition [3]: 2.79%
inhibition [4]: 0.96%
inhibition [5]: 1.53%
inhibition [10]: -3.35%
inhibition [6]: -1.41%
inhibition [7]: 0.22%
inhibition [8]: 1.33%
inhibition [9]: 0.91%

NS(=O)(=O)c1cccc(-c2ccc3c(NC(=O)C4CC4)n[nH]c3c2)c1
inhibition [1]: 1.71%
inhibition [2]: -1.17%
inhibition [3]: 1.45%
inhibition [4]: 0.87%
inhibition [5]: 1.78%
inhibition [10]: -1.94%
inhibition [6]: 6.01%
inhibition [7]: -0.55%
inhibition [8]: -0.78%
inhibition [9]: 0.83%

NC(=O)c1cccc(Nc2nccc(Nc3cccc4[nH]ncc34)n2)c1
inhibition [1]: 23.7%
inhibition [2]: -0.82%
inhibition [3]: 5.05%
inhibition [4]: 1.84%
inhibition [5]: 14.1%
inhibition [10]: 0.2%
inhibition [6]: 0.3%
inhibition [7]: 1.19%
inhibition [8]: 27.8%
inhibition [9]: 0.15%

O=C1Nc2ccc(C(=O)c3ccco3)cc2C1=Cc1cc(Cl)c(O)c(Cl)c1
inhibition [1]: -0.28%
inhibition [2]: 3.32%
inhibition [3]: 7.07%
inhibition [4]: 1.97%
inhibition [5]: 6.39%
inhibition [10]: 3.35%
inhibition [6]: 7.37%
inhibition [7]: 64.6%
inhibition [8]: 95.7%
inhibition [9]: 22.3%

CCn1c(-c2nonc2N)nc2cnc(Oc3cccc(NC(=O)c4ccc(OCCN5CCOCC5)cc4)c3)cc21
inhibition [1]: -2.11%
inhibition [2]: 3.32%
inhibition [3]: 2.38%
inhibition [4]: -0.26%
inhibition [5]: 0.42%
inhibition [10]: -1.58%
inhibition [6]: -0.79%
inhibition [7]: -0.98%
inhibition [8]: -0.12%
inhibition [9]: 0.57%

O=C1NC(=O)C(c2ccccc2Cl)=C1Nc1cccc(O)c1
inhibition [1]: 19.4%
inhibition [2]: 7.12%
inhibition [3]: 25.4%
inhibition [4]: 4.62%
inhibition [5]: 26.6%
inhibition [10]: 7.16%
inhibition [6]: 28.7%
inhibition [7]: 4.29%
inhibition [8]: 36.9%
inhibition [9]: 2.2%

CCn1c(-c2nonc2N)nc2c(C#CC(C)(C)O)nc(OC[C@@H](N)c3ccccc3)cc21
inhibition [1]: 0.99%
inhibition [2]: -0.22%
inhibition [3]: 0.8%
inhibition [4]: 0.35%
inhibition [5]: 0.49%
inhibition [10]: -0.27%
inhibition [6]: -0.99%
inhibition [7]: 0.81%
inhibition [8]: 2.4%
inhibition [9]: -0.31%
